A selection: hits, their analogues and other compounds. The true share with any hit is near 4%.
CF NFkB inh: blocks PAF-induced NF-kB reporter in cystic fibrosis cells | KKLEB NF-kB-GFP reporter, GFP fluorescence overnight | inhibition, % at 5 µM | actives 0.86% (n = 360,000);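 active means at least 50% inhibition at 5 µM, scaled per plate between neutral and stimulator controls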;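 further: PAF is a Pseudomonas aeruginosa culture filtrate used as stimulus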
TWEAK Fn14 block: inhibitors of TWEAK-Fn14 interaction signaling; inhibition, % at 10 µM; TWEAK-stimulated Fn14 reporter cells, luciferase luminescence, 8 h; actives 2% (n = 360,000); in the data active means inhibition above about 50%
TROY signal inh: blocks TROY-dependent signaling in reporter cells; Q293 LMP1-TROYcd NF-kB luciferase reporter, 4 h; actives 0.98% (n = 360,000); inhibition, % at 10 µM;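 active means compounds whose plate-normalised and pattern-corrected inhibition of the luciferase reporter signal at the single screening dose is 50% or more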
HIF-2a block: inhibitors of HIF-2a; 786-0 RCC cells HIF-2a reporter, luciferase luminescence, overnight; inhibition, % at 18.8 µM; actives 0.72% (n = 360,000); AID 624352;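 active means inhibition of the luminescence signal of 40% or more relative to plate controls, in a single-dose primary screen at 18.75 µM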
Peg3 promoter: Peg3 promoter activity inhibition. actives 1.7% (n = 360,000). inhibition, % at 20 µM. HeLa PEG-Prom luciferase reporter, luminescence, overnight. AID 588405;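 active means inhibition of at least 50% at 20 µM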
KKLEB tox: counter-screen for CF NF-kB inhibitors: cytotoxicity; KKLEB CF airway cells viability, ATPlite luminescence, overnight; hits give low values; cells stimulated with P. aeruginosa culture filtrate; actives 0.36% (n = 360,000); AID 602141; activity change (cytotoxicity), % at 5 µM;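 active means corrected activity change at or below -50% at 5 µM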
Numbers stand for hits; i = inactive; nt = no result given.

SMILES | CF NFkB inh | TWEAK Fn14 block | TROY signal inh | HIF-2a block | Peg3 promoter | KKLEB tox
Cn1nnnc1SCC(=O)N1c2ccccc2Sc2ccccc21 | i | i | i | i | i | i
COc1cc(/C=C/C(=O)OCC(=O)NCCc2ccc(S(N)(=O)=O)cc2)ccc1OCC#N | i | i | i | i | i | i
CCc1ccc(-c2nc(-c3ccncc3)no2)cc1 | i | 75.9 | i | i | i | i
COc1ccccc1-c1cc2nc(C)c(CCC(=O)NCc3ccc(F)cc3)c(C)n2n1 | i | i | i | i | i | i
C(=C\c1ccccc1)/CN1CCN(C(c2cccc3ccccc23)c2nnnn2-c2ccc3c(c2)OCCO3)CC1 (centres undefined) | i | i | i | i | i | i
CC(C)OCCCn1c(SCC(=O)N2CCc3ccccc32)nc2ccccc2c1=O | i | 91.5 | i | i | i | i
CCOC(=O)c1c(C)[nH]c(C2=NNC(=NC3CC3)SC2)c1C | i | 85.2 | 83.6 | i | i | i
O=C(O)c1cccc(-n2cccc2/C=C2/NC(=O)N(c3cccc(Cl)c3)C2=O)c1 | i | 58.1 | i | i | i | i
Cc1ccc2sc(N(CCCN(C)C)C(=O)c3ccc(Br)s3)nc2c1C | i | i | i | i | 62 | i
Clc1ccc2c(N/N=C/c3cccc(Br)c3)ccnc2c1 | i | i | i | i | 76 | i
COc1ccccc1NC(=O)C[n+]1ccccc1C | i | i | i | i | i | i
O=C(NCc1ccccc1Cl)c1ccc(S(=O)(=O)N2CCCC2)cc1 | i | i | i | i | 51.5 | i
Cc1ccc(C)c(N2CCN(C(=O)CCc3nc(-c4ccccc4Cl)no3)CC2)c1 | i | i | i | i | i | i
CC(C)n1cc(CN2CCCC(C(=O)Nc3cccc(-c4cc5ccccc5[nH]4)c3)C2)cn1 (centres undefined) | i | i | i | i | 97 | i
O=C(Nc1ccccc1C(=O)O)c1cc(S(=O)(=O)N2CCCCC2)c(Cl)cc1Cl | i | 56 | i | i | i | i
CC(C)Oc1ccc(CNC(=O)CC(c2ccccc2)c2cc(Cl)ccc2O)cc1 (centres undefined) | i | i | 56 | i | i | i
CC1=CN2C(=N)/C(=C/c3ccc(C)o3)C(=O)N=C2S1 | i | 66 | i | i | i | i
O=C(O)CSc1nnc(NC(=O)CN2CCOCC2)s1 | i | i | i | i | i | i
COc1ccc2cc3cc(C(=O)NCCc4ccc(OC)c(OC)c4)oc3nc2c1 | i | 66.5 | i | i | 53.4 | i
Cc1ccc(Nc2nc(Cl)nc(NC(C)(C)C)n2)cc1 | i | i | i | i | i | i
CCOC1=C2CN(S(=O)(=O)c3ccc(C)cc3)C(c3ccc(CC)cc3)CC2N(S(=O)(=O)c2ccc(C)cc2)C(c2ccc(CC)cc2)C1 (centres undefined) | nt | nt | nt | i | nt | nt
C[C@H](CO)N1C[C@H](C)[C@@H](CN(C)S(=O)(=O)c2cn(C)cn2)Oc2ccc(NC(=O)NC3CCCCC3)cc2C1=O | i | i | i | i | i | i
CC(C)C1C(=O)N(Cc2cn(Cc3ccco3)nn2)CCS(=O)(=O)N1Cc1ccc(-c2ccccc2)cc1 (centres undefined) | i | i | i | i | i | i
COc1cc(C2C3=C(Nc4ncnn42)c2ccccc2CC3)cc(OC)c1OC (centres undefined) | i | i | i | i | i | -52.1
COC(=O)C1=C(C(=O)OC)[C@@H]2N(Cc3ccccc3)c3ccccc3[C@@]23C[C@@H](C(=O)OC)N(C(C)=O)C3=N1 | i | i | i | i | i | i
SMILES | CF NFkB inh | TWEAK Fn14 block | TROY signal inh | HIF-2a block | Peg3 promoter | KKLEB tox
Cc1cccc2cc(/C=N/NC(=O)c3ccccc3O)c(Cl)nc12 | i | i | 56.5 | i | i | i
Cc1ccc(-c2cc(C(=O)N/N=C/c3c(C)nn(-c4ccccc4)c3C)n[nH]2)s1 | 57.1 | 51.1 | i | i | i | i
CC[N+](C)(CC)CCOC(=O)C(O)(c1ccccc1)C1CCCCC1 (centres undefined) | 54 | i | i | i | i | i
c1ccc(Nc2nc(NCc3ccco3)c3ccccc3n2)cc1 | i | 51.9 | i | i | i | i
O=C(Nc1cccc(Cl)c1)c1cccc(Oc2ccc([N+](=O)[O-])cc2Cl)c1 | i | 82 | i | i | i | i
COc1ccc(-c2cc3nc(NCCN4CCCC4)n(C)c(=O)c3s2)cc1OC | i | i | i | i | i | i
O=C1C=C(Nc2ccccc2O)c2ccccc2C1=O | 63.9 | i | i | i | i | -64.0
O=C(COc1ccccc1)N=C1SC2CS(=O)(=O)CC2N1Cc1ccccc1 (centres undefined) | i | i | i | i | i | i
CCOC(=O)c1ccccc1NC(=O)COC(=O)c1cc([N+](=O)[O-])ccc1N1CCOCC1 | i | i | i | i | i | i
NC(Cc1ccc(C(F)(F)F)cc1)c1csc(Nc2nncc3ccccc23)n1 (centres undefined) | i | i | i | i | 93.9 | i
CCCc1ccc(C(C)NC(=O)c2cnccn2)cc1 (centres undefined) | i | 85.1 | nt | i | i | i
Cc1ccc(NC2CCCN(C(=O)c3cccs3)C2)cc1C (centres undefined) | i | i | i | i | i | i
O=c1c2c(nc3cc(-c4cccc(F)c4)[nH]n13)CCC2 | i | i | i | i | i | i
COc1ccc(NC(=O)C2Cc3c(-c4cccc(F)c4)ccnc3O2)cc1 (centres undefined) | i | i | i | i | i | i
CSCC[C@H](NC(=O)Nc1ccc(S(N)(=O)=O)cc1)C(=O)O | i | i | i | i | i | i
CC(C)c1ccc(-c2noc(C3CCCN(C(=O)c4ccc(F)cc4F)C3)n2)cc1 (centres undefined) | i | 51.6 | i | i | i | i
CCOC(=O)/C(C#N)=C/c1cc(C)n(-c2ccc(C)cc2)c1C | i | i | 50 | i | i | i
O=C1CCCN1Cc1ncnn1-c1ccccc1 | i | 65 | nt | i | i | i
Cc1sc(NC(=O)CCCC(=O)O)c(C(N)=O)c1-c1ccccc1 | i | 52.5 | i | 77.8 | i | i
CCn1c(SCC#N)nc2c(c1=O)C1(CCCC1)Cc1ccccc1-2 | i | i | i | i | i | i
COC(=O)c1cccc(OCCCN2CCC(C(O)(c3ccccc3)c3ccccc3)CC2)c1 | nt | i | i | i | nt | nt
O=C(COC(=O)c1cc(Br)ccc1Cl)NC1CCCC1 | i | i | i | i | i | i
COc1ccc(NC(=O)CSc2ncccn2)cc1S(=O)(=O)N1CCCCC1 | i | i | i | i | i | i
Cc1nc(NC(=O)c2cc3ccccc3o2)sc1C | i | 56.7 | i | i | i | i
